The values below come from PubChem BioAssay.

Where “and” joins values, the source holds several entries; their conditions need not be identical. Equal values may be shown once. Records with an inconclusive call do not appear. Calls of active or inactive are those of the source. Rule as the data show it, unless noted: active = parasite load remaining mostly below about 12% (no sharp cut-off); inactive = mostly above about 10%.

The nature of experiment [1]: compounds altering viability of human ES cells (AID 493140; call rule not given here;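 also: cells exposed to compounds for four days before counting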). The following applies: human embryonic stem cell survival screen; stronger effect = higher value.
Experiment [2] can be described thus: P. berghei load reduction in hepatocytes – cell-based, HepG2, luciferase luminescence, HepG2 viability, primary screen (AID 624349).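 Also: 100% = mean of DMSO negative control wells on the same plate.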 The following applies: P. berghei liver stage in HepG2, luciferase luminescence, concentration not given here; parasite load remaining: stronger effect = lower value; viability: measured here: HepG2 viability without parasites.
Experiment [3] can be described thus: Wnt pathway potentiators raising nuclear beta-catenin – imaging, WNT3A-conditioned medium, mouse C2C12, NPC library, primary screen (AID 1117326; in the data active = nuclear beta-catenin stimulation mostly above about 4.2%, no sharp cut-off; inactive = mostly below about 10%). The following applies: stronger effect = higher value.
Experiment [4] in a line: stimulators of insulin release from INS-1E, primary screen, cell-based, 5 mM glucose, NPC library (AID 1117329;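 active = compound raises insulin release from rat beta cells at 5 mM glucose, no numeric limit stated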). The note with it: rat INS-1E insulin secretion, at 10 µM, stronger effect = higher value.
Experiment [5] can be described thus: growth inhibition of GSK3B-pretreated HCT116 cells – cell-based, CellTiter-Glo, 0.2 to 20 µM (AID 1117336;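 active = compounds lowering colon cancer cell viability after pretreatment blocking the GSK3B kinase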). The note with it: HCT116 viability after GSK3B inhibitor, at 20 µM, stronger effect = higher value. For orientation: ATP-based viability assays read luminescence as a measure of living cells.
A short description of experiment [6]: inhibition of endothelial tube formation, primary screen, imaging, VEGF stimulated, CD31 staining, tube area, NPC library (AID 1117340;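 active = compound that reduces growth-factor-driven endothelial tube area in a mixed cell culture, no cutoff stated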). The note with it: VEGF-stimulated ADSC/ECFC co-culture, at 10 µM, stronger effect = higher value.
Experiment [7] is described as follows: GLP1 release stimulators, primary, NCI-H716, NPC library (AID 1117341;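 active = compound raises GLP1 secretion from the human gut endocrine cells, with no numeric limit stated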). The note with it: NCI-H716 cells, at 10 µM, stronger effect = higher value.
The nature of experiment [8]: HCT116 colon cancer cell growth inhibition, primary screen, CellTiter-Glo luminescence, NPC library (AID 1117342;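 active = compounds that lower survival of HCT116 colon cancer cells in the luminescence readout, no numeric limit stated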). The note with it: at 20 µM (top of the series).
Experiment [9] in a line: reduced SW480 viability measured with CellTiter-Glo, NPC library, primary (AID 1117343;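 active = compounds that lower viability of the colon cancer cells in the luminescence readout, with no numeric limit stated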). The following applies: CellTiter-Glo luminescence; at 20 µM (top of the series) unless noted.
Experiment [10] in a line: NPC library primary testing for decreased DLD-1 cell viability via CellTiter-Glo (AID 1117346;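 active = compounds that lower survival of DLD-1 colon cancer cells in the luminescence readout, no cutoff given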). The note with it: DLD-1 viability, CellTiter-Glo luminescence; at 20 µM (top of the series).
A short description of experiment [11]: viability loss with induced miR-34 in A549 – imaging, A549 dox-inducible miR-34, nuclei and caspase counts, primary screen (AID 1347080;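 active = compounds whose cell count with miR-34 switched on is under 0.7 times the count with it off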). The note with it: A549 miR-34 inducible, Hoechst nuclei count, 48 h.
The nature of experiment [12]: MELAS cybrid and Rieske KO viability enhancers – cell-based, MELAS cybrids, Rieske KO mouse fibroblasts, CellTiter-Glo, primary screen (AID 1508586;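 active = mean z-score across replicates of 1.96 or higher in either the MELAS or the Rieske mutant cell line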;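 also: z relative to plate mean and SD of compound and empty wells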). The following applies: low glucose.
Experiment [13] addresses ATP-dependent translocase ABCB1 (Homo sapiens) (UniProt P08183). The experiment can be described thus: P-glycoprotein substrate transport blockade – cell-based (AID 377; in the data active = fluorescence slope change above about 50%). The following applies: MDR1-expressing cells, fluorescent substrate accumulation slope; stronger effect = higher value; concentration not given here.
Experiment [14] deals with NAD(+) hydrolase SARM1 (Homo sapiens) (UniProt Q6SZW1). The experiment can be described thus: blocking NAD cleavage by SARM1 SAM-TIR – cell lysate, NAD-Glo luminescence (AID 1508614;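 active = compound whose remaining NAD level is above about 45 nM, limit read from the data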;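 also: higher remaining NAD means stronger inhibition of SARM1 NADase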). The note with it: SAM-TIR HEK293T lysate NADase, at 1 µM, stronger effect = higher value.
Chain of NAD(+) hydrolase SARM1 (Homo sapiens) (Q6SZW1 whole entry, looked up, the tested form may be a part): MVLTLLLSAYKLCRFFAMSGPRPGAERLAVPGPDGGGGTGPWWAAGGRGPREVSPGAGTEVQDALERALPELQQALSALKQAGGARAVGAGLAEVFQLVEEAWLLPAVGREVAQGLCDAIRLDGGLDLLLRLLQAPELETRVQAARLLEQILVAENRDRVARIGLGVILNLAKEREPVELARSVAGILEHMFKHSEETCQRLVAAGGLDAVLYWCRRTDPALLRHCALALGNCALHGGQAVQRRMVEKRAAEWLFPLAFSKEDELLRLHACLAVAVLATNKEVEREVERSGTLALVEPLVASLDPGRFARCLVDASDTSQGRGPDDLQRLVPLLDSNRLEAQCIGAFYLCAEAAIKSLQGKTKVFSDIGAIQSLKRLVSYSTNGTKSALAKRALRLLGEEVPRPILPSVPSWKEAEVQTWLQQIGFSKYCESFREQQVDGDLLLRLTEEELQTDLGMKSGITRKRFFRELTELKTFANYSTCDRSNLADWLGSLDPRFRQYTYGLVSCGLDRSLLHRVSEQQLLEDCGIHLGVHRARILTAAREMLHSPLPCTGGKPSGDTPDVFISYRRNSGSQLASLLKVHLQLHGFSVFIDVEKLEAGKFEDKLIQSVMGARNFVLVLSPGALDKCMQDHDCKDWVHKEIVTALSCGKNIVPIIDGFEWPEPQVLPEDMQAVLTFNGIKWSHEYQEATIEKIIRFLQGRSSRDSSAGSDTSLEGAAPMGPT
Experiment [15] concerns the target Mitogen-activated protein kinase 7 (Homo sapiens) (UniProt Q13164). The experiment can be described thus: Gal4-ERK5 driven luciferase induction – cell-based, HTS, primary screen (AID 1508626;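 active = luciferase signal above three times the same-plate solvent-only control wells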;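 also: luciferase driven by Gal4-ERK5 fusion binding five Gal4 sites before minimal TATA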). The following applies: HeLa Gal4-ERK5 transactivation, 18 h, at 5 µM, stronger effect = higher value.
The mark [16] stands for this setting: stronger effect = lower value, cell number ratio, induced over uninduced.
[17] abbreviates: measured here: relative caspase fold change +Dox/-Dox.
The mark [18] stands for this setting: measured here: total cells with miR-34 induction, stronger effect = lower value.
[19] abbreviates: measured here: total cells without miR-34 induction.
Where [20] appears, read: MELAS cybrid survival, CellTiter-Glo 48 h, stronger effect = higher value.
[21] abbreviates: Rieske KO mouse fibroblast survival, CellTiter-Glo 72 h.

Chain of Mitogen-activated protein kinase 7 (Homo sapiens) (Q13164 whole entry, looked up, the tested form may be a part): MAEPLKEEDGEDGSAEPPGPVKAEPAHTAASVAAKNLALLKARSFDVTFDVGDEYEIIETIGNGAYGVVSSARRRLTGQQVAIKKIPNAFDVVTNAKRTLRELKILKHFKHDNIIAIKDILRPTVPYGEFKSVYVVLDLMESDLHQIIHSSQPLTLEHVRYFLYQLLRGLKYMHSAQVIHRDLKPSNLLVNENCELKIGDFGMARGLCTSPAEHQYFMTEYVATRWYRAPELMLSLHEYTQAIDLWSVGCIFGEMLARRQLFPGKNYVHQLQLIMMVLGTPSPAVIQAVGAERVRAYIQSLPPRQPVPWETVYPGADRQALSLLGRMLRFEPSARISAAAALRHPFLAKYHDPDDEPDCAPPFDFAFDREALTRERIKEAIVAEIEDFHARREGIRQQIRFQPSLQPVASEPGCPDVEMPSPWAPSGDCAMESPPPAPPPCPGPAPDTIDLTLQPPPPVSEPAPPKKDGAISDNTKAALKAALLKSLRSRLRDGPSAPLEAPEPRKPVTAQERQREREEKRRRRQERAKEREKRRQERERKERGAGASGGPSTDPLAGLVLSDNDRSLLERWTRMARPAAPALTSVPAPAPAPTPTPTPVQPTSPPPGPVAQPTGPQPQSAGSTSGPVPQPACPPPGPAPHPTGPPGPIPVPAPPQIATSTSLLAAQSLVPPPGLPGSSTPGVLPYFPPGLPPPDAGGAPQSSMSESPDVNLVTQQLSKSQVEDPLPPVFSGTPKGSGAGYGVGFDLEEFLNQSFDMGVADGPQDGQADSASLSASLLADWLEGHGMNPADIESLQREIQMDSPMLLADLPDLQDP
Chain of ATP-dependent translocase ABCB1 (Homo sapiens) (P08183 whole entry, looked up): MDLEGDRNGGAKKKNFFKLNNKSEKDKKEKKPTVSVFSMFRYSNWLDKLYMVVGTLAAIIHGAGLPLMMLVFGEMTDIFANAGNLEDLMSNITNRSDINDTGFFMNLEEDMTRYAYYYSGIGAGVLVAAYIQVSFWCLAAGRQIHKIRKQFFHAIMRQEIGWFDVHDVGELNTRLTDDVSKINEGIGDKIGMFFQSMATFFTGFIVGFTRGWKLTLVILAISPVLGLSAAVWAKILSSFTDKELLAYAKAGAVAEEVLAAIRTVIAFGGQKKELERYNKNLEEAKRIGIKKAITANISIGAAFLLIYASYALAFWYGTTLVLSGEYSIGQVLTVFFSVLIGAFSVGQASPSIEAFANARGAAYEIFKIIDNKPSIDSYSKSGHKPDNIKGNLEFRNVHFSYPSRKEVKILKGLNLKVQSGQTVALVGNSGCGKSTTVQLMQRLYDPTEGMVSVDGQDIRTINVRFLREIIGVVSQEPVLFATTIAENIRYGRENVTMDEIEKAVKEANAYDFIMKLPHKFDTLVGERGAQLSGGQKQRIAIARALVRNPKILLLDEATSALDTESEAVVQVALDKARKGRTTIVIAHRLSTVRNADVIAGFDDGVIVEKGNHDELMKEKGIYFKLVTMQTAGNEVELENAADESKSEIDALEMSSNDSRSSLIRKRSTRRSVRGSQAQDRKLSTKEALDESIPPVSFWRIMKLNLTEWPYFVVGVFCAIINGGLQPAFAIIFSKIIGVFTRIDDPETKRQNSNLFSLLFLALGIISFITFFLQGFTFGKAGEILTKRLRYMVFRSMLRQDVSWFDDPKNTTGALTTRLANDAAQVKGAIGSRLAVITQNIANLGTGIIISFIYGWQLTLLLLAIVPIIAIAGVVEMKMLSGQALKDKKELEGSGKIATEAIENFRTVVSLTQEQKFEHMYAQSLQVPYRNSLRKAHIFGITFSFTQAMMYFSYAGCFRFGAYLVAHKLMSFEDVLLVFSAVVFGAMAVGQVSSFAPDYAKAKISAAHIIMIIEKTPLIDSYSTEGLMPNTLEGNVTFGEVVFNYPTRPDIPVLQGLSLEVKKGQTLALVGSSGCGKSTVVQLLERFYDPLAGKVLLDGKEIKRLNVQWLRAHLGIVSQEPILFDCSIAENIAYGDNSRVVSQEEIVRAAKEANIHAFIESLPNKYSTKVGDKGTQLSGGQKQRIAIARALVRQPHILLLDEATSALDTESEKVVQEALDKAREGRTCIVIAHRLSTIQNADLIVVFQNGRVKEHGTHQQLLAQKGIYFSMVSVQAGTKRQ

As for `C/C(=C(\CCOP(=O)(O)O)SC(=O)c1ccccc1)N(C=O)Cc1cnc(C)nc1N`, in [1], the survival was 11 (inactive). In addition, the parasite load remaining in [2] was 106% (inactive). Further, in experiment [2], the viability came out at 102%. The nuclear beta-catenin stimulation in [3] (at 10 µM) was -2.6% (inactive); in experiment [3] (stimulation, at 2 µM), -0.9%. Moreover, the insulin secretion stimulation in experiment [4] is 1.6% (inactive). Further, the viability decrease in [5] was -1.5% (inactive). The tube area decrease in experiment [6] was -4.8% (inactive). Further, the GLP1 secretion stimulation in [7] is -2.7% (inactive). For the same compound, the inhibition of viability in experiment [8] was 4.6% (inactive). Further, the viability decrease (inhibition) in [9] is -2.1% (inactive); in [10], -1% (inactive). Besides, the fold change was 0.873 (inactive) in [11] (setting [16]) and 1.12 in experiment [11] (setting [17]). For the same compound, the cell count amounted to 8510 in experiment [11] (setting [18]) and 9750 in experiment [11] (setting [19]). In addition, the z-score is 0.178 (inactive) in experiment [12] (setting [20]) and 0.46 in [12] (setting [21]).
On to `CN1CCN(CCCN2c3ccccc3Sc3ccc(S(=O)(=O)N(C)C)cc32)CC1`, for which the fluorescence slope change in experiment [13] is 52.4% (active). The survival in experiment [1] was 4.08 (inactive). For the same compound, the parasite load remaining in [2] was 35.2% (inactive) and 94.1% (inactive). For the same compound, the viability in experiment [2] was 47.9% and 85.3%. For the same compound, the nuclear beta-catenin stimulation in [3] (at 10 µM) was 33.2% (inactive); in experiment [3] (stimulation, at 2 µM), 0.3%. In addition, the insulin secretion stimulation in [4] was 12.3% (inactive). Moreover, the viability decrease in experiment [5] was 99.5% (active). Besides, in experiment [6], the tube area decrease was 108% (active). In addition, the GLP1 secretion stimulation in experiment [7] was -2.9% (inactive). For the same compound, the inhibition of viability in experiment [8] is 99.9% (active). Further, the viability decrease (inhibition) in experiment [9] is 103% (active); in [10], 95% (active). The fold change is 0.928 (inactive) in experiment [11] (setting [16]) and 1.43 in [11] (setting [17]). In addition, the cell count worked out at 7890 in experiment [11] (setting [18]) and 8500 in experiment [11] (setting [19]). For the same compound, the z-score in [12] (setting [20]) was 0.365 (inactive); in experiment [12] (setting [21]), 0.522.
In the case of `O=C1[O][Bi][O]c2ccccc21`, the parasite load remaining in experiment [2] is 39.8% (inactive). Also, in [2], the viability was 103%. Further, the nuclear beta-catenin stimulation was 0.6% (inactive) in experiment [3] (at 10 µM) and 0.8% in experiment [3] (stimulation, at 2 µM). Moreover, in experiment [4], the insulin secretion stimulation was 2.7% (inactive). For the same compound, in [5], the viability decrease was 13.3% (inactive). In addition, the tube area decrease in experiment [6] was -3.4% (inactive). The GLP1 secretion stimulation in [7] is 1.9% (inactive). Moreover, the inhibition of viability in experiment [8] was 14% (inactive). Also, the viability decrease (inhibition) in experiment [9] was 28.1% (inactive); in experiment [10], 3.2% (inactive). Also, the fold change in experiment [11] (setting [16]) was 0.887 (inactive); in experiment [11] (setting [17]), 3.11. Besides, the cell count is 12000 in experiment [11] (setting [18]) and 13500 in experiment [11] (setting [19]). Besides, the remaining NAD in experiment [14] was 52 nM (active). The luciferase signal in experiment [15] is 60 AU (inactive).
For the compound `NS(=O)(=O)c1cc(C(=O)O)cc(N2CCCC2)c1Oc1ccccc1`, the survival in [1] is 11.5 (inactive). In addition, in experiment [2], the parasite load remaining is 67.6% (inactive). For the same compound, in [2], the viability was 80.6%. Besides, the nuclear beta-catenin stimulation in experiment [3] (at 10 µM) was 0.5% (inactive); in [3] (stimulation, at 2 µM) it was -0.6%. For the same compound, the insulin secretion stimulation in experiment [4] is -1% (inactive). In [5], the viability decrease is -7.05% (inactive). The tube area decrease in experiment [6] was -7% (inactive). Moreover, the GLP1 secretion stimulation in experiment [7] is 1.1% (inactive). Also, in experiment [8], the inhibition of viability is 6.7% (inactive). For the same compound, the viability decrease (inhibition) in [9] was -4.4% (inactive); in experiment [10], -15.4% (inactive). Also, the fold change in experiment [11] (setting [16]) was 0.92 (inactive); in experiment [11] (setting [17]), 0.688. In addition, the cell count in experiment [11] (setting [18]) was found to be 8630; in [11] (setting [19]), 9380. Also, the z-score in experiment [12] (setting [20]) was -0.17 (inactive); in experiment [12] (setting [21]), -0.69.
As for `C1CCN2C[C@@H]3C[C@@H](CN4CCCC[C@@H]34)[C@H]2C1`, in [13], the fluorescence slope change was 10.6% (inactive). Further, the parasite load remaining in [2] was 47.2% (inactive). Also, the viability in experiment [2] was 113%. Also, the nuclear beta-catenin stimulation in experiment [3] (at 10 µM) was -0.4% (inactive); in [3] (stimulation, at 2 µM), -0.5%. For the same compound, the insulin secretion stimulation in [4] is 15.2% (inactive). Further, in [5], the viability decrease was 5.9% (inactive). The tube area decrease in experiment [6] was -8.8% (inactive). In addition, the GLP1 secretion stimulation in [7] was 1.2% (inactive). Besides, in experiment [8], the inhibition of viability is 22.6% (inactive). Also, the viability decrease (inhibition) in [9] was 3.2% (inactive); in experiment [10], 4.2% (inactive). The values for the fold change in experiment [11] (setting [16]) and in [11] (setting [17]) were 0.853 (inactive) and 1.2, respectively. Moreover, the figures for the cell count in experiment [11] (setting [18]) and in experiment [11] (setting [19]) were 8930 and 10500, respectively. Besides, in experiment [14], the remaining NAD is 10 nM (inactive). For the same compound, the luciferase signal in experiment [15] was 60 AU (inactive).

What is called viability is a read-out of living cells in per cent, often relative to untreated cells.
